Experimental data published in PubChem BioAssay.
Active and inactive are the calls of the source. Unless noted, how the calls were made is not given here.

Columns and labels:
[1] = compounds binding Alexa647 anti-His antibody – biochemical, small-molecule microarray, 635 nm fluorescence, artefact control for SMM control protein annotation, primary screen (AID 1128); settings: higher = more signal;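 further: score merges feature fluorescence with signal-to-noise for each printed compound spot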
[2] = system: Human papillomavirus type 1a E7 protein (residues 1-88); assay: HPV1a E7 small-molecule binders, primary screen, biochemical, small-molecule microarray, residues 1-88, 635 nm (AID 1129); settings: small-molecule microarray binding, fluorescence 635 nm; higher = more signal
[3] = biological target: Focal adhesion kinase 1 (Homo sapiens) (UniProt Q05397); assay: PTK2 protein binding on printed compound slides – biochemical, small-molecule microarray, 635/667 nm fluorescence, BSA, DTT, primary screen (AID 1130); settings: 635 nm fluorescence, higher = more signal;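 further: composite of spot emission at 667 nm and signal to noise over triplicate slides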
Focal adhesion kinase 1 (Homo sapiens), sequence (Q05397 whole entry, looked up): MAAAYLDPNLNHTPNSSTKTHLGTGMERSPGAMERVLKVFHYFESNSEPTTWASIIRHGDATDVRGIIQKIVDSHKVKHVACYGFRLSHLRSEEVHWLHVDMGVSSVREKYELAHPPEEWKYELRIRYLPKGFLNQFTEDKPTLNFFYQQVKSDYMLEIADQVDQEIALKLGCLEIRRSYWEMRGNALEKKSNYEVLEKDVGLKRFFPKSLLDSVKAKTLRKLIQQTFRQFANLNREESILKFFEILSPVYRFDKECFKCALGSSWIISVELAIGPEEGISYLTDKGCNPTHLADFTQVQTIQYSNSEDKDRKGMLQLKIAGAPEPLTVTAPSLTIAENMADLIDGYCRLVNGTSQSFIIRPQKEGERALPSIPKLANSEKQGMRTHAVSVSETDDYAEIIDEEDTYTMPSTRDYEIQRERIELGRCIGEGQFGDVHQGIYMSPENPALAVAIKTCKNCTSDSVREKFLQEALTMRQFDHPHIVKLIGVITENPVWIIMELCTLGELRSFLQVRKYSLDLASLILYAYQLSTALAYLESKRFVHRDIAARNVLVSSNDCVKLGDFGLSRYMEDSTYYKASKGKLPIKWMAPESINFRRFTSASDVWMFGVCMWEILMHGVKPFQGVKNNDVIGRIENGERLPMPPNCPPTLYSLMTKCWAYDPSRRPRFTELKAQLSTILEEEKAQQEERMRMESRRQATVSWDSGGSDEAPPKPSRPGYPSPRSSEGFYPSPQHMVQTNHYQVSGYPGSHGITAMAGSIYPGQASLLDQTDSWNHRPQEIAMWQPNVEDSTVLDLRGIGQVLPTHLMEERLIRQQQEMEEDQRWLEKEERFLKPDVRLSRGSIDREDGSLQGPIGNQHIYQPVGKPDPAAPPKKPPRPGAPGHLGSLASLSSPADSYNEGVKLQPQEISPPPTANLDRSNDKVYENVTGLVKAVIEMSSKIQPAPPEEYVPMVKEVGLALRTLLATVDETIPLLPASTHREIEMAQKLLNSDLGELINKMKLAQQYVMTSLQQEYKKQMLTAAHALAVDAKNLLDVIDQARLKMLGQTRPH

[4] = system: Fibrinogen (Alexa647-labelled); assay: Alexa647-fibrinogen binding to printed small molecules – biochemical, small-molecule microarray, 635/667 nm fluorescence, artefact control for SMM control-protein annotation, profiling panel (AID 1131); settings: fibrinogen-A647 binding fluorescence, higher = more signal;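 further: z-score merges 667 nm fluorescence with per-spot signal-to-noise over triplicate slides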
[5] = biological target: Follistatin (Homo sapiens) (UniProt P19883); assay: FST protein binding to printed compounds – biochemical, small-molecule microarray, 635/667 nm fluorescence, primary screen (AID 1132); settings: 635 nm fluorescence, higher = more signal
Follistatin (Homo sapiens), sequence (P19883 whole entry, looked up): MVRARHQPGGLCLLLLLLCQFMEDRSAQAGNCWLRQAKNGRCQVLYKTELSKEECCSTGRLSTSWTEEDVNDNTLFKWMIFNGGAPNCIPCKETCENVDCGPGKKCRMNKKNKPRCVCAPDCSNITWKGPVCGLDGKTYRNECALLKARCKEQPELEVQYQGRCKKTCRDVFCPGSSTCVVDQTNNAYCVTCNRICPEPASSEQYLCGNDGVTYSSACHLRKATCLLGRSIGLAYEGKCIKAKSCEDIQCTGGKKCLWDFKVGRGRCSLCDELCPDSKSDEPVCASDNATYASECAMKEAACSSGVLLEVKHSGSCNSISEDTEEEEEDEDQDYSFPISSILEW

[6] = biological target: Fibroblast growth factor 2 (Homo sapiens) (UniProt P09038); assay: basic fibroblast growth factor binding to printed compounds – biochemical, small-molecule microarray, 635/667 nm fluorescence, primary screen (AID 1133); settings: FGF2, fluorescence 635/667, higher = more signal
Fibroblast growth factor 2 (Homo sapiens), sequence (P09038 whole entry, looked up): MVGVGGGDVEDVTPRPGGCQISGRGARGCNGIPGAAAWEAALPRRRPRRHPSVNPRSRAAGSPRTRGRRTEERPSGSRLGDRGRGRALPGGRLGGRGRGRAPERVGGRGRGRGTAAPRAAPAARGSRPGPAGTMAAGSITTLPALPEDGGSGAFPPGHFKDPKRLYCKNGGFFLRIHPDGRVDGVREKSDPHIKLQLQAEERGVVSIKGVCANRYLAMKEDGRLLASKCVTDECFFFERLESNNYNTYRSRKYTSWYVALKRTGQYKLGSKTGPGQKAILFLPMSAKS

[7] = JC-1 mitochondrial potential readout, lung cancer cells – cell-based, A549, JC-1 fluorescence, basal, 24 h, 100 nL, profiling panel (AID 1138); settings: higher = more signal;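 further: A549 lung adenocarcinoma cells under basal conditions with no added stimulus; test concentration not given here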
Lefty1 = Lefty1 protein binding to printed compounds – biochemical, small-molecule microarray, 635/667 nm fluorescence, primary screen (AID 1139); settings: fluorescence 635/667, higher = more signal
[8] = system: wheat germ agglutinin (Triticum aestivum), Alexa647-labelled; assay: Alexa647-WGA lectin binding to printed small molecules – biochemical, small-molecule microarray, 635/667 nm fluorescence, artefact control for SMM control-protein annotation, profiling panel (AID 1140); settings: WGA-A647 binding, 635 nm fluorescence, higher = more signal;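 further: score merges 667 nm feature emission with signal to noise over triplicate slides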
[9] = biological target: Luciferin 4-monooxygenase (Photinus pyralis) (UniProt P08659); assay: inhibition of purified Photinus pyralis luciferase – biochemical, luminescence, purified enzyme, 2006 set, primary screen (AID 1141); settings: purified firefly luciferase, SteadyGlo luminescence, 30 min; higher = more signal, called active from +8 up or from −8 down;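 further: cell-free assay with purified firefly luciferase at 100 ng per well in PBS; test concentration not given here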
Luciferin 4-monooxygenase (Photinus pyralis), sequence (P08659 whole entry, looked up): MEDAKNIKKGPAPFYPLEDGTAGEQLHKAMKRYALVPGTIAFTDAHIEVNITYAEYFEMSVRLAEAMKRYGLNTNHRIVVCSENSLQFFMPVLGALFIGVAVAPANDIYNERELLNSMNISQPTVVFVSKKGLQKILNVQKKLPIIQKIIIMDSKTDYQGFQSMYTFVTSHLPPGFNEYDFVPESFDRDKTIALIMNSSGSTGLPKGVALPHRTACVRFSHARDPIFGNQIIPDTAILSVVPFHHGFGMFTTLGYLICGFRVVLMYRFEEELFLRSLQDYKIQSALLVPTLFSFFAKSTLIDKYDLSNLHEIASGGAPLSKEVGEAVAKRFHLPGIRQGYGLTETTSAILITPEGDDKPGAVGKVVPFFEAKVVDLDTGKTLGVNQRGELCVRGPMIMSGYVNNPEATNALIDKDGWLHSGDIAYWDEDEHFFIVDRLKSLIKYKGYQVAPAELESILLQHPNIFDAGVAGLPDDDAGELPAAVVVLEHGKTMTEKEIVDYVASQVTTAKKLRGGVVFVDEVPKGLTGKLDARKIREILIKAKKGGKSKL

[10] = system: Wnt5a (protein binding on small-molecule microarray); assay: small molecules binding Wnt5a protein – biophysical, small-molecule microarray, 635/667 nm fluorescence, primary screen (AID 1142); settings: 635 nm fluorescence, higher = more signal;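 further: fluorescence read at 667 nm with signal to noise per printed feature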
[11] = ATP-based viability of Huh7 replicon cells – cell-based, CellTiter-Glo luminescence, basal, 48 h, cytotoxicity control for HCV replication inhibitor project, primary screen (AID 1143); settings: higher = more signal, called active from +8 up or from −8 down;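 further: Huh7 hepatoma cells carrying a hepatitis C replication reporter with no stimulus; test concentration not given here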
[12] = Pseudomonas biofilm growth suppression – PAO1 strain, BacTiter-Glo luminescence, LB-PBS, primary screen (AID 1144); settings: P. aeruginosa PAO1 biofilm, 12 h, higher = more signal
[13] = basal CRE-LacZ reporter activity in PC12 – cell-based, unstimulated, primary screen (AID 1145); settings: no forskolin, luminescence, 4.5 h, higher = more signal, called active from +8 up or from −8 down
[14] = forskolin-driven CRE-LacZ activity in PC12 – cell-based, CRE-LacZ reporter, forskolin-stimulated, primary screen (AID 1146); settings: luminescence, 4.5 h, higher = more signal, called active from +8 up or from −8 down;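 further: PC12 cells with 6xCRE LacZ reporter stimulated by forskolin 10 µM; beta-galactosidase reporter signal reflecting CREB driven transcription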
[15] = biological target: Streptavidin (Streptomyces avidinii) (UniProt P22629); assay: compounds binding control protein streptavidin – biophysical, small-molecule microarray, 635/667 nm fluorescence, artefact control for SMM compound annotation, primary screen (AID 1147); settings: higher = more signal;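 further: signal reflects streptavidin binding to arrayed compounds as a control protein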
Streptavidin (Streptomyces avidinii), sequence (P22629 whole entry, looked up): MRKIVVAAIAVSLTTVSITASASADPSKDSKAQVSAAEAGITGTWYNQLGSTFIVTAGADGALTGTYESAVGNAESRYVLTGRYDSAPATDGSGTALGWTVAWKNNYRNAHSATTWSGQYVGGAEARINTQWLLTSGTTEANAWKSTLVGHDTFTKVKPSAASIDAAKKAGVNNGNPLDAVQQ

[16] = probe aInhba binding on compound microarray – biochemical, small-molecule microarray, 635/667 nm fluorescence, primary screen (AID 1148); settings: higher = more signal;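 further: score merges 667nm spot fluorescence with signal-to-noise for antibody binding to printed compounds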
Torsin-1A (Homo sapiens) [17] = biological target: Torsin-1A (Homo sapiens) (UniProt O14656); assay: TOR1A wild-type binding on microarray – cell lysate, small-molecule microarray, lysate, 635/667 nm, primary screen (AID 1149); settings: COS7 hTOR1A-WT lysate, 635 nm fluorescence, higher = more signal
Torsin-1A (Homo sapiens), sequence (O14656 whole entry, looked up): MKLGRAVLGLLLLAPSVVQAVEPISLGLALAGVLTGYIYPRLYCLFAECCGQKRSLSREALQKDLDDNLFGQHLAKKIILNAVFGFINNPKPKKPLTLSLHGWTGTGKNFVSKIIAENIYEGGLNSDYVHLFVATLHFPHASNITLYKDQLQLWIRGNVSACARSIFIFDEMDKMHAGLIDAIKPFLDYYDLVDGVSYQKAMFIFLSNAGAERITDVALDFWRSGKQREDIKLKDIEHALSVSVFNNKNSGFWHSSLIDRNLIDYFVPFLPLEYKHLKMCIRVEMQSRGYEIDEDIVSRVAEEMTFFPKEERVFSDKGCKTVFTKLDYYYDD

Torsin-1A (Homo sapiens) [18] = biological target: Torsin-1A (Homo sapiens) (UniProt O14656); assay: torsin A mutant lysate binding on microarrays – cell lysate, small-molecule microarray, COS7 lysate, 635/667 nm fluorescence, primary screen (AID 1150); settings: COS7 hTOR1A mutant lysate, 635 nm fluorescence, higher = more signal;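 further: score pools 667 nm emission and signal to noise measuring lysate protein binding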
[19] = system: Sonic hedgehog protein (Shh); assay: Sonic hedgehog microarray binding compounds – biochemical, small-molecule microarray, 635/667 nm fluorescence, primary screen (AID 1151); settings: 635 nm fluorescence, higher = more signal;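 further: Shh protein binding to compounds spotted on small-molecule microarray slides; score combines spot fluorescence intensity with signal-to-noise across triplicate slides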

Row | Structure (SMILES) | composite z-score [1] | composite z-score [2] | composite z-score [3] | composite z-score [4] | composite z-score [5] | composite z-score [6] | z-score [7] | composite z-score (Lefty1) | composite z-score [8] | z-score [9] | composite z-score [10] | z-score [11] | z-score [12] | z-score [13] | z-score [14] | composite z-score [15] | composite z-score [16] | composite z-score (Torsin-1A (Homo sapiens) [17]) | composite z-score (Torsin-1A (Homo sapiens) [18]) | composite z-score [19]
1 | CCCCC(=O)N(CCN1CCOCC1)[C@@H]1CC(C(=O)NCCO)=C[C@H](Oc2c(I)cc(CO)cc2OC)[C@H]1O | 0.438 | 0.358 | -0.444 | -0.0237 | 0.328 | 0.902 | 0.809 | 0.612 | 0.0626 | -0.658 (inactive) | -0.0408 | 0.0643 (inactive) | -0.141 (inactive) | 1.4 (inactive) | -1.19 (inactive) | -0.0538 | -0.253 | 0.314 | -0.0203 | 0.655
2 | CCN(CC)c1ccc(N2CC=CC34O[C@@H]5C=CCCOC(=O)C5[C@H]3C(=O)N(CCO)[C@@H]4C2=O)cc1 (stereo not given in full) | -0.827 | -1.74 | -0.491 | -1.21 | -0.722 | -1.01 | 0.108 | -1 | -0.553 | -0.643 (inactive) | -0.546 | -0.055 (inactive) | -0.167 (inactive) | 0.191 (inactive) | 0.0371 (inactive) | -1.02 | -0.163 | -0.894 | -1.42 | -0.0352
3 | C=C(/C(=C/C[C@@H](OC(C)=O)c1ccc(OCCO)cc1)c1cc(C(=O)OC)ccc1OC)C(C)C | 1.81 | 0.999 | 0.211 | 0.665 | 0.776 | 1.11 | 0.471 | 1.36 | 0.85 | -0.6 (inactive) | -0.0426 | -2.02 (inactive) | 1.03 (inactive) | 3.85 (inactive) | -0.27 (inactive) | -0.124 | 0.167 | 0.856 | 0.693 | 1.41
4 | Cc1cccc([C@H]2C[C@H]3C(Br)=C[C@@H]2C(=O)[C@]32CO2)c1 | -0.255 | -1.61 | -0.181 | -0.145 | 0.243 | 0.291 | 0.518 | 0.154 | -0.278 | -0.425 (inactive) | -0.258 | -0.687 (inactive) | 0.185 (inactive) | 0.854 (inactive) | 2.63 (inactive) | -0.221 | -0.239 | 0.397 | -1.21 | -0.198
5 | CCCNC(=O)[C@@]1(Sc2ccc(C)cc2)CC(=O)N(C(C)C)[C@@H]1c1ccc(CO)cc1I | -0.139 | -0.435 | -0.288 | -0.678 | -1.21 | -1.5 | 0.794 | -1.96 | -0.831 | -0.121 (inactive) | -0.272 | -1.07 (inactive) | 0.767 (inactive) | -0.412 (inactive) | 0.892 (inactive) | -1 | -0.186 | 0.0671 | 0.157 | -0.42
6 | CC(C)[Si]1(C(C)C)OCc2cc(-c3ccc(-c4ccc(Cl)c(Cl)c4)o3)nc(CCc3ccccc3)c21 | -1.14 | -0.122 | 0.164 | -0.0058 | -0.0289 | -0.11 | 1.4 | 0.0028 | 0.0809 | -2.45 (inactive) | 0.0947 | -1.53 (inactive) | -0.612 (inactive) | -0.0247 (inactive) | 1.6 (inactive) | -0.884 | -0.179 | -0.696 | -0.436 | 0.3
7 | C=C(CCCC)C(=O)CC[C@H](OC(=O)c1ccccc1-c1ccccc1C(=O)O)c1ccccc1OCCO | 1.51 | 0.341 | -0.218 | 0.412 | 0.419 | 0.448 | 0.58 | 0.311 | -0.107 | -1.82 (inactive) | -0.131 | -0.397 (inactive) | -0.447 (inactive) | 5.04 (inactive) | 5.73 (inactive) | -0.759 | -0.179 | 1.03 | 0.221 | 2.07
8 | CCCCNC(=O)c1ccc(C#C[Si](C(C)C)(C(C)C)C(C)C)c(OC(C)=O)c1 | 0.823 | 1.13 | 0.124 | 0.598 | 1.15 | 0.883 | -2.05 | 1.01 | 1.08 | 0.683 (inactive) | 0.268 | -0.915 (inactive) | -0.084 (inactive) | 0.223 (inactive) | 0.184 (inactive) | 1.04 | -0.187 | 0.598 | 0.216 | 1.74
9 | [N-]=[N+]=NCc1ccccc1[C@H]1OC(c2ccc(OCCCO)cc2)=N[C@@]1(CCS(=O)(=O)c1ccccc1)C(=O)NCc1ccccc1 | 1.41 | 1.2 | 0.13 | 0.941 | 1.36 | 0.623 | 0.453 | 0.189 | 0.703 | -1.41 (inactive) | 0.486 | -1.14 (inactive) | 0.318 (inactive) | 0.549 (inactive) | -0.0054 (inactive) | 1.25 | 0.282 | 0.61 | 0.563 | -0.081
10 | COC(=O)C(CC#Cc1ccc2c(c1)[C@]1(C(=O)N2)[C@H](C(=O)Nc2nc3ccccc3s2)[C@H]2C(=O)O[C@H](c3ccccc3)[C@H](c3ccccc3)N2[C@@H]1c1ccc(OCCO)cc1)C(=O)OC | 1.94 | 1.1 | 0.539 | 0.978 | 1.45 | 1.39 | -1.94 | 1.27 | 1.07 | -4.66 (inactive) | 1.07 | -2.48 (inactive) | -1.7 (inactive) | 0.415 (inactive) | -0.856 (inactive) | 1.25 | 0.146 | 1.65 | 0.541 | 1.53
